The list is not random: actives were taken first. Their share in the collection is about 3.7%.
FBA Mtb inh = Mtb FBA enzyme inhibitors, primary screen, biochemical, fluorescence, strain H37Rv; inhibition, % at 1 µM; AID 588726, 2011; purified M. tuberculosis FBA, fluorescence read-out; Fructose-bisphosphate aldolase (Mycobacterium tuberculosis (strain ATCC 25618 / H37Rv)), …; 2.3% of 360,000 active; in the data active means inhibition above about 27%;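 further: 0% = vehicle and 100% = reference inhibitor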
Rv3671c protease = Rv3671c serine protease inhibitors, primary screen, biochemical, fluorescence polarization, M. tuberculosis H37Rv. inhibition, % at 5.96 µM. 0.048% of 320,000 active. P9WHR9. AID 2606, 2010; in the data active means inhibition above about 38%;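 further: extracellular domain of Rv3671c used as enzyme; 0% = enzyme with DMSO and 100% = no enzyme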
Target sequence (P9WHR9 whole entry, looked up, the tested form may be a part): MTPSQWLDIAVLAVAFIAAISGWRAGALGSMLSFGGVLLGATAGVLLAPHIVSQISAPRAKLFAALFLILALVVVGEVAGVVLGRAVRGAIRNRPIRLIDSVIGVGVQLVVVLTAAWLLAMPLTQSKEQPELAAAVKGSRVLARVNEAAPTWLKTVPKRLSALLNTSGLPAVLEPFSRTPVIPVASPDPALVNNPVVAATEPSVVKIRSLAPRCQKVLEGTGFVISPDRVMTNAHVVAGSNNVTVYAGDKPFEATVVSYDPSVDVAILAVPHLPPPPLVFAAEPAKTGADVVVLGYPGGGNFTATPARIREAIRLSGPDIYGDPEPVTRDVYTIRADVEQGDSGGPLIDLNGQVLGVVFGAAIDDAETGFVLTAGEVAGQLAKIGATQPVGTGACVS
GDH-TPI counter-1 = GDH-TPI coupling enzyme inhibitors, primary screen, artefact control for M. tuberculosis FBA inhibitor project, biochemical, absorbance, full deck; GDH-TPI coupled enzyme counterscreen, NADH absorbance; inhibition, % at 4.8 µM; 1.2% of 360,000 active; in the data active means inhibition above about 30%;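 further: 0% = DMSO wells and 100% = wells lacking the enzyme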
Mtb bLac sens = beta-lactam sensitization of Mtb H37Rv, H37Rv. AID 434955, 2010. M. tuberculosis H37Rv growth with meropenem, percent inhibition. inhibition, % at 25 µM. 0.27% of 330,000 active;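 further: growth measured after seven days incubation then overnight dye step; 0% = bacteria only wells and 100% = bacteria with antibiotic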
UGM FP inh = M. tuberculosis UGM enzyme inhibitors, primary screen, biochemical, fluorescence polarization, single point; UDP-galactopyranose mutase (Mycobacterium tuberculosis (strain ATCC 25618 / H37Rv)), …; purified UGM, fluorescence polarization probe displacement; inhibition, % at 10 µM; 0.06% of 320,000 active; AID 504406, 2011; in the data active means inhibition above about 10%, passing the limit was not always enough
FadD28 FP inh = inhibitors of FadD28 bisubstrate probe binding, primary screen, biochemical, fluorescence polarization, single point | 0.22% of 360,000 active | inhibition, % at 12.5 µM; in the data active means inhibition above about 8.5%, passing the limit was not always enough
Mtb FBA confirm = M. tuberculosis aldolase blockers, biochemical, fluorescence, strain H37Rv, confirmation; AID 651616, 2012; 78% of 5,600 active; shares compounds with FBA Mtb inh; inhibition, % at 1 µM; purified M. tuberculosis FBA, fluorescence read-out; in the data active means inhibition above about 27%;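 further: 0% = vehicle wells and 100% = reference inhibitor wells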
GDH-TPI counter-2 = GDH-TPI coupling enzyme inhibitors, artefact control for M. tuberculosis FBA inhibitor project, biochemical, fluorescence, high throughput; AID 652141, 2013; 81% of 5,600 active; GDH-TPI coupled enzyme counterscreen; inhibition, % at 1 µM; shares compounds with FBA Mtb inh; in the data active means inhibition above about 10%
GDH-TPI dose = GDH-TPI coupling enzyme inhibitors, dose response, artefact control for M. tuberculosis FBA inhibitor project, biochemical, fluorescence, IC50. shares compounds with FBA Mtb inh. GDH-TPI coupled enzyme assay, artifact counterscreen. IC50, µM. 79% of 170 active. AID 652145, 2013
An asterisk follows results filed as active; u = inconclusive; x = no result given; + = active, no number. Unless noted, how the calls were made is not given here.

SMILES	FBA Mtb inh	Rv3671c protease	GDH-TPI counter-1	Mtb bLac sens	UGM FP inh	FadD28 FP inh	Mtb FBA confirm	GDH-TPI counter-2	others
Cc1c(Cc2ccccc2)c(=O)oc2cc(OC(C)C(=O)NCC3CCC(C(=O)O)CC3)c(Cl)cc12 (stereo unspecified)	34*	-8	28	4	0	-1	+	190*
Cc1c(O)ccc2c(CC(=O)N[C@@H](Cc3ccc(O)cc3)C(=O)O)cc(=O)oc12	94*	x	21	0	3	-3	15	2	GDH-TPI dose=1.8*
O=C(Cc1cnn(-c2ccccc2)c1)c1ccc(O)c(O)c1O	0	-33	15	3	1	2	x	x
Cc1ccc(/C=N/NC(=O)c2ccccc2OCc2ccc(F)cc2)o1	94*	-7	24	3	-4	-2	54*	47*
COc1ccc(NC(=O)C2CC2)cc1OC1CCCC1	73*	-6	4	-1	-5	0	68*	54*
Cc1nc2ccc(NC(=O)CCS(=O)(=O)c3ccccc3)cc2s1	2	2	7	85	1	-4	x	x
COc1ccc2nc(Nc3nc4cc5c(cc4s3)OCO5)sc2c1	57*	-7	14	79	-1	1	+	+
COc1ccc(-c2cc3ccc(OC)cc3cn2)cc1	46*	-3	1	8	-1	-1	0	-3
C/C=C(\C)C(=O)OC(C)(C)[C@H]1Cc2cc3ccc(=O)oc3cc2O1	94*	0	6	-2	1	-1	+	+
O=C1NC[C@H](c2ccccc2)OC(=O)[C@H](Cc2ccc(F)cc2)C/C=C\C[C@H]1CC(=O)N(CCO)Cc1ccccc1	8	7	16	-1	0	-3	x	x
c1cncc(-c2noc(-c3cccc4ccccc34)n2)c1	28*	-6	4	50	-1	-2	22	20*
CCOC(=O)N1CCC(NC(=O)c2ccc3c(c2)N(Cc2ccc(F)cc2)CCS3)CC1	71*	-1	5	-1	4	0	182*	151*
CCOC(=O)C1=C(C)NC2=C(C(=O)CCC2)C1c1cccnc1 (stereo unspecified)	36*	-1	13	u	1	-2	9	4
CCOc1ccc(C(=O)NNC(=O)CN2C(=O)C3CC=CCC3C2=O)cc1OC (stereo unspecified)	0	14	1	-3	2	-2	x	x
Cc1cc(C)n2nc(SCC(=O)NC(=O)c3ccccc3)nc2n1	-1	2	-1	2	0	-4	x	x
CCOC(=O)Cc1c(C)nc2c(-c3cccc(Br)c3)c[nH]n2c1=O	41*	12	6	98	-3	-1	21	21*
CC1CN(c2oc(-c3ccco3)nc2C#N)CC(C)O1 (stereo unspecified)	88*	8	14	-5	-4	2	138*	93*
N#Cc1ccc(Sc2nc3ccccc3[nH]2)cc1C#N	-1	-3	-2	-3	-2	-1	x	x
c1cc(C2OCCO2)cs1	4	x	-1	x	x	2	x	x
CC(=O)c1ccc(N2CCN(S(=O)(=O)c3ccc4c(c3)NC(=O)CC(=O)N4)CC2)cc1	0	0	10	3	-2	-4	x	x
COc1ccc(CNC(=O)C2Cc3c(-c4ccccc4Oc4ccccc4)ccnc3O2)cc1OC (stereo unspecified)	0	x	7	x	x	-1	x	x
CCOC(=O)N1CCC(NC(=O)c2ccc3c(c2)N=C(C)c2ccccc2S3)CC1	2	-8	6	-1	0	-2	x	x
O=C(NC1CC1)c1cc(-c2ccc(Br)cc2)nc2ccccc12	0	-11	2	1	1	-4	x	x
CCC(C)n1c(C)nc2c(c1=O)c1nc3ccccc3nc1n2CCC1=CCCCC1 (stereo unspecified)	32*	-2	20	4	2	-3	+	+
N#Cc1nc(-c2ccc(OCc3ccc(Cl)cc3)cc2)oc1NCCCn1ccnc1	1	2	2	-9	-3	-3	x	x
SMILES	FBA Mtb inh	Rv3671c protease	GDH-TPI counter-1	Mtb bLac sens	UGM FP inh	FadD28 FP inh	Mtb FBA confirm	GDH-TPI counter-2	others
CCCn1nc2cc(C(=O)NCc3ccc4c(c3)OCO4)ccc2c1OCC	62*	-5	1	15	0	-2	186*	167*
CCCCCCc1c(C)c2ccc(OCC(=O)N3CCC[C@H]3C(=O)O)c(C)c2oc1=O	81*	-2	27	-1	0	-11	148*	113*
CN(C)c1ccc(-c2ccnc3c2CC(C)(C(=O)NCC2CC2)O3)cc1 (stereo unspecified)	35*	x	25	x	x	0	+	164*
COc1ccc2c(=O)c(-c3ccc(C)cc3)c(-c3ccccc3)oc2c1	2	x	14	x	x	-2	x	x
Cc1ccc(CN2CCSc3ccc(C(=O)NCc4ccccn4)cc32)cc1	66*	-17	16	-4	1	-1	97*	67*
CCCC(=O)N1CCC1(C)C(=O)NS(=O)(=O)c1ccc(C)cc1 (stereo unspecified)	-1	x	4	x	x	-4	x	x
Cc1ccc(C2=NN(CCC(=O)NCCCN3CCOCC3)C(=O)CC2)cc1	2	-1	4	-8	0	1	x	x
COCCCn1c(N)c(C(=O)NCCC(C)C)c2nc3ccccc3nc21	34*	-4	2	98	-1	0	74*	62*
CCOC(=O)N1CCC(NC(=O)CCN2C(=O)C3C4C=CC(C4)C3C2=O)CC1 (stereo unspecified)	84*	1	-5	-8	-1	-1	+	+
N=c1oc2cc(O)ccc2cc1C(=O)Nc1ccc(F)cc1	90*	-4	-2	96	-1	-2	160*	134*
COCC(C)NC(=O)CCS(=O)(=O)c1nc(-c2ccc(OC)cc2)cc(C(F)(F)F)n1 (stereo unspecified)	78*	-4	36*	21	-2	-7	+	+

High-throughput results (PubChem)
